# Tested on: Ditylenchus dipsaci
# Assay: proportion of mobile D. dipsaci (mixed stage) relative to DMSO control (fraction of DMSO control); higher = more viable, less nematicidal, active = 0.86 or less; extreme values may be limits of the assay
# Conditions: 60 µM; 5 days; temperature: 20 °C
# Summary of the method: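 The worms, D. dipsaci raised on pea plants in Gamborg B-5 agar, were recovered through a filter funnel into water. Each well of a 96-well plate then held about 20 of them in distilled water plus pinned compound at 60 µM final (0.6% v/v DMSO), and the sealed plates were shaken at 200 rpm at 20 °C for 5 days. Following addition of 2 µL 1 M NaOH, mobile worms were counted by microscopy, and mobility was expressed against DMSO controls as the average of two biological replicates.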
row,Compound,proportion of mobile D. dipsaci
1,O=C(c1ccccc1-c1nc(-c2ccccc2Cl)no1)N1CCCCC1,1 (inactive)
2,Cc1ccc(-c2nc(-c3ccccc3)no2)cc1C,1 (inactive)
3,N#Cc1ccc(OCc2nc(-c3ccc(Br)o3)no2)cc1,1 (inactive)
4,Fc1ccc(-c2noc(COc3cccc(Cl)c3)n2)cc1,1 (inactive)
5,CCCOc1ccc(-c2ccc(-c3nc(-c4cccnc4)no3)cc2)cc1,1 (inactive)
6,c1ccc2cc(-c3nc(-c4ccncc4)no3)ccc2c1,1 (inactive)
7,Clc1ccc(OCc2nc(-c3ccccc3)no2)cc1,1 (inactive)
8,O=C(CSc1nnc(-c2cccc(Br)c2)o1)N1CCCCC1,1 (inactive)
9,Cc1cccc(OCc2nc(-c3ccncc3)no2)c1C,1 (inactive)
10,Cc1cc(OCc2nc(-c3cccnc3)no2)cc(C)c1Br,1 (inactive)
11,COc1nc(C)ccc1-c1noc(-c2ccc(Cl)cc2)n1,1 (inactive)
12,COc1nc(-c2ccccc2)ccc1-c1noc(-c2ccco2)n1,1 (inactive)
13,Cc1ccc(-c2nnc(SCC(=O)Nc3nccs3)o2)cc1,1 (inactive)
14,Brc1ccccc1-c1nc(-c2ccncc2)no1,1 (inactive)
15,FC(F)(F)c1cccc(-c2noc(-c3cccs3)n2)c1,1 (inactive)
16,Cc1ccc(-c2noc(-c3ccc(C)cc3)n2)cc1,1 (inactive)
17,Cc1ccc(OCc2nc(-c3ccc(Br)o3)no2)cc1C,1 (inactive)
18,Cc1ccc(OC(C)c2nc(-c3ccc4c(c3)OCO4)no2)cc1C (stereo not given),1 (inactive)
19,N#Cc1ccccc1CSc1nnc(-c2ccco2)o1,1 (inactive)
20,N#Cc1ccc(CSc2nnc(-c3ccncc3)o2)cc1,1 (inactive)
